Experimental findings from PubChem BioAssay (NCI) are described below.

About 83,000 compounds went through this panel and 20% of them were active in at least one assay; those are over-represented in the sample as a whole.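 Treatment: one concentration, 48 hours, 96-well format. Scoring: percent growth, with anything below 10 considered active.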 A number with no mark means an inactive call. Activity calls are given as the source filed them.

What all share (assay): NCI-60 one-dose screen, 48 h (100 = growth as untreated, 0 = no growth, -100 = all killed)
The test system of one assay is BT-549 breast. The following applies: 10 µM unless noted.
For the next assay, the system named is MDA-MB-435 melanoma. The following applies: 10 µM unless noted.
Another assay concerns SW-620 colon. The following applies: 10 µM unless noted.
In another assay the test system is HCT-116 colon. The following applies: 10 µM unless noted.
The next assay concerns HCC-2998 colon. As to conditions: 10 µM unless noted.
A further assay has as its system KM12 colon. As to conditions: 10 µM unless noted.
A further assay relates to MCF7 breast. The following applies: 10 µM.

Regarding `COc1cc(C2C3=C(COC3=O)N(CCO)c3cc4c(cc32)OCCO4)cc(OC)c1O` (configuration not stated), the growth with BT-549 breast was -3.23% (active); in the assay with MDA-MB-435 melanoma, -35.1% (active); in the assay with SW-620 colon, 17.2%; in the assay on HCT-116 colon, 12.8%; in the assay on HCC-2998 colon it was -10.7% (active); with KM12 colon it was -15.3% (active).

`Cc1ccc2cccc(Oc3ccc(Nc4ncnc5onc(-c6ccccc6)c45)cc3)c2n1`: the growth in the assay on BT-549 breast was 93.3%; in the assay on MDA-MB-435 melanoma it was 79.9%; in the assay with SW-620 colon it was 87%; in the assay on MCF7 breast, 79.5%; in the assay on HCT-116 colon, 58.5%; in the assay with KM12 colon, 63.8%.

Take `CC1=C(C(=O)OCC2CCN(C(=O)OC(C)(C)C)CC2)[C@H](c2cccc(C#N)c2)C2=C(CC(C)(C)CC2=O)N1`: the growth in the assay with BT-549 breast is 65%; with MDA-MB-435 melanoma it was 50.3%; with SW-620 colon it was 37.2%; with MCF7 breast, 40.8%; with HCT-116 colon it was 26.9%; in the assay with KM12 colon, 42.4%.

For the compound `CCCCOCc1cc(CN2CCN(C)CC2)c(O)c2ncccc12`, the growth with BT-549 breast was 62%; in the assay on MDA-MB-435 melanoma it was 80.8%; in the assay on SW-620 colon, 45.6%; in the assay with MCF7 breast, 27.2%; in the assay with HCT-116 colon, 19.1%; in the assay on KM12 colon, 40.6%.

With `CCN1C(=O)N(CC)C2Nn3c(s/c(=C\c4ccccc4F)c3=O)=NC21` (configuration not stated), the growth was 44.3% in the assay with BT-549 breast; -19.9% (active) with MDA-MB-435 melanoma; 38.4% in the assay with SW-620 colon; 33.1% in the assay with MCF7 breast; 17.5% in the assay with HCT-116 colon; 28.5% in the assay on KM12 colon.

As for `COC(=O)C1=Nc2ccc(F)cc2/C1=C/c1sc(=S)[nH]c1O`, the growth with BT-549 breast was -3.33% (active); in the assay with MDA-MB-435 melanoma, -20.9% (active); with SW-620 colon, 22.6%; with MCF7 breast, 12.5%; with HCT-116 colon it was 6.89% (active); in the assay on KM12 colon, 10.3%.

With `COc1ccc(-c2cc(=O)c3c(OC)c4ccoc4c(/C=C/C=O)c3o2)cc1`, the growth in the assay on BT-549 breast is -22.9% (active); with MDA-MB-435 melanoma it was 21.5%; in the assay on SW-620 colon, 19.6%; in the assay with MCF7 breast, 17.3%; in the assay on HCT-116 colon, -73% (active); in the assay with KM12 colon, 80%.

As for `Nc1ccccc1-c1ccc(-c2ccc(Cl)cc2)c2c1[nH]c1ccccc12`, the growth with BT-549 breast is 85.4%; in the assay on MDA-MB-435 melanoma, 91.2%; with SW-620 colon, 78.2%; in the assay on HCT-116 colon it was 52.8%; with HCC-2998 colon, 86.1%.

Turning to `S=C1CCCC(=S)N1`, the growth is 102% in the assay on BT-549 breast; 106% with MDA-MB-435 melanoma; 105% in the assay with SW-620 colon; 102% in the assay on HCT-116 colon; 111% in the assay on HCC-2998 colon; 105% in the assay with KM12 colon.

On to `CC/C(=C(\CC)c1ccc(OCC[N+](C)(C)C)cc1)c1ccc(OC)cc1`, for which the growth is 74.5% in the assay on BT-549 breast; 86% in the assay on MDA-MB-435 melanoma; 68.5% in the assay on SW-620 colon; 48.9% in the assay with HCT-116 colon; 47.9% in the assay with HCC-2998 colon; 51.3% in the assay with KM12 colon.

On to `COc1ccc(C2C3=C(COC3=O)N(CCO)c3cc4c(cc32)CCC4)cc1OC` (configuration not stated), for which the growth in the assay on BT-549 breast is 29.2%; with MDA-MB-435 melanoma, -45.6% (active); with SW-620 colon, 14.7%; in the assay on HCT-116 colon, 14.3%; in the assay with HCC-2998 colon, -0.413% (active); in the assay with KM12 colon, -8.65% (active).

Take `COc1ccc(CN2CCCC(C(=O)c3ccc(C(F)(F)F)cc3)C2)c(O)c1` (configuration not stated): the growth in the assay on BT-549 breast was 25.7%; in the assay with MDA-MB-435 melanoma it was -48.9% (active); in the assay with MCF7 breast, 10.9%; with HCT-116 colon, 15.9%; in the assay with HCC-2998 colon it was 31.8%; in the assay with KM12 colon, 18.5%.

In the case of `CCOC(=O)c1sc(-c2ccc(OS(=O)(=O)c3ccccc3[N+](=O)[O-])c(C=O)c2)nc1C`, the growth in the assay on BT-549 breast is 47.7%; in the assay on MDA-MB-435 melanoma, 78.4%; in the assay on SW-620 colon it was 36.8%; in the assay on HCT-116 colon, 13.6%; with KM12 colon, 96.2%.

Regarding `COC(=O)/C(CCC=C(C)C)=C1\[C@@H](OC(C)=O)C[C@@]2(C)[C@H]1CC(=O)[C@H]1[C@@]3(C)CC[C@H](NCc4ccccc4)[C@@H](C)[C@@H]3CC[C@@]12C`, the growth in the assay with BT-549 breast was 89.7%; with MDA-MB-435 melanoma, 91.2%; in the assay with MCF7 breast, 82.2%; in the assay with HCT-116 colon, 73%; in the assay with HCC-2998 colon, 66.6%; in the assay with KM12 colon, 101%.

Consider `O=C(/C=C/c1ccc(Cl)cc1)c1ccc(Nc2nc(NCCO)nc(Nc3ccc(Cl)cc3)n2)cc1`, for which the growth is 68% in the assay with BT-549 breast; 62.2% in the assay on MDA-MB-435 melanoma; 62.6% in the assay with SW-620 colon; -78.9% (active) in the assay with HCT-116 colon; 20.2% in the assay on HCC-2998 colon; 18.7% in the assay with KM12 colon.

`FC(F)(F)c1cccc(Nc2nc3ccccc3nc2Nc2cccc(C(F)(F)F)c2)c1`: the growth with BT-549 breast was 7.74% (active); in the assay on MDA-MB-435 melanoma it was -71.8% (active); with MCF7 breast, -57% (active); in the assay on HCT-116 colon it was -41.7% (active); in the assay with HCC-2998 colon, -55.1% (active); in the assay on KM12 colon, -37.2% (active).

In the case of `COc1cc([C@@H]2NC(=O)NC(C)=C2C(=O)Nc2nc(-c3ccc(Cl)cc3)cs2)ccc1O`, the growth in the assay with BT-549 breast was 98.8%; with MDA-MB-435 melanoma it was 104%; with MCF7 breast, 103%; with HCT-116 colon, 99.3%; in the assay with HCC-2998 colon it was 104%; in the assay on KM12 colon it was 102%.

With `O=C(Nc1ccc(C23CC4CC(CC(c5ccccc5)(C4)C2)C3)cc1)c1cccs1`, the growth is 68.9% in the assay on BT-549 breast; 44.9% in the assay with MDA-MB-435 melanoma; 67.3% in the assay with MCF7 breast; 60.4% with HCT-116 colon; 74.8% with HCC-2998 colon; 64.8% with KM12 colon.

With `NCCOc1ncccc1/C=C1\c2ccccc2-c2ccc([N+](=O)[O-])cc21`, the growth in the assay on BT-549 breast was -17.2% (active); with MDA-MB-435 melanoma, -70.5% (active); with SW-620 colon, -50.3% (active); in the assay on HCT-116 colon it was -74.6% (active); in the assay on KM12 colon it was -51.5% (active).

For the compound `COc1cc(C(C)n2cc(-c3ccccc3)nn2)ccc1OC1CCCC1` (configuration not stated), the growth in the assay with BT-549 breast is 69.1%; in the assay with MDA-MB-435 melanoma, 65.4%; with SW-620 colon, 74.7%; in the assay on HCT-116 colon, 52.3%; in the assay with HCC-2998 colon it was 70.4%; in the assay with KM12 colon, 71.8%.
